Rows were chosen to be rich in hits. Some 12% of all compounds tested hit in one or more screens of this group.
JMJD2A Tudor inh – blocks the human JMJD2A Tudor domain | O75164 | AlphaScreen JMJD2A-Tudor / H3K4me3 peptide binding | Potency, µM (series often up to 114 µM), without a hit: at the highest dose activity change, negative = inhibition, hits mostly inhibitors | 390,000 compounds, 4.4% hits; also: % is scaled to controls: 0 for no effect and ±100 for the full control effect; nearly all actives have a fitted effect of over 50% in size
Target sequence (O75164 whole entry, looked up, the tested form may be a part): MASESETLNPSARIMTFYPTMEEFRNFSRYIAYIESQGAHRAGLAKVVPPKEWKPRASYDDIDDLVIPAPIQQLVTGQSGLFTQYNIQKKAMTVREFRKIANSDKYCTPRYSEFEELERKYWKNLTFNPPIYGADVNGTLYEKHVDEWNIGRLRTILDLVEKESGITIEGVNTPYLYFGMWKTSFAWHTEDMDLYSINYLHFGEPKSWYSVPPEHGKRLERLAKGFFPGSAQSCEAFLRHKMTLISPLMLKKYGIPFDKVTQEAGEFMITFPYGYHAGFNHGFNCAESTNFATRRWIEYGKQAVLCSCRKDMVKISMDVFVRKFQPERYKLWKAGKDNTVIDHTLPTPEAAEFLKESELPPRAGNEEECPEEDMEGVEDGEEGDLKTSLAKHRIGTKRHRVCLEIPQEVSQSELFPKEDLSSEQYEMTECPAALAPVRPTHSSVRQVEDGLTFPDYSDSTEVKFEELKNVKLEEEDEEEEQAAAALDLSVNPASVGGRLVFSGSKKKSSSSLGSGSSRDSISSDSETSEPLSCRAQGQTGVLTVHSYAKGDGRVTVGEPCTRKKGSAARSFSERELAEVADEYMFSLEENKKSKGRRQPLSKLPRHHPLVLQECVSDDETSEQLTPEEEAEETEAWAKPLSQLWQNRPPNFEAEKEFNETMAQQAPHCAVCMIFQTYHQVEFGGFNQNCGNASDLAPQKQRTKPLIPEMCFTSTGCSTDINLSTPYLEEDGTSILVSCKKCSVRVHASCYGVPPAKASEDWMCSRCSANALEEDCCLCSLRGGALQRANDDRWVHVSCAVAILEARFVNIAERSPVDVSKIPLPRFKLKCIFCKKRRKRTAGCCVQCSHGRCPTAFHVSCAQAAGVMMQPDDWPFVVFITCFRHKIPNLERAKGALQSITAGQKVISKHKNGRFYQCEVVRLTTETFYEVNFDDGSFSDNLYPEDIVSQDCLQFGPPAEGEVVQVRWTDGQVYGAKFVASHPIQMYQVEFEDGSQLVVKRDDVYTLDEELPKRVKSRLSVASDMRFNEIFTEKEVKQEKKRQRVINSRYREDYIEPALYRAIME
L3MBTL1 inh – inhibitors of human L3MBTL1 | Q9Y468 | AlphaScreen L3MBTL1–H3K9me1 peptide binding | Potency, µM (top dose mostly 57.1 µM), for the others: top-dose activity, negative = inhibition, actives largely listed as inhibitors | 230,000 compounds, 0.66% hits; also: % is scaled to controls: 0 for no effect and ±100 for the full control effect; nearly all actives have a fitted effect of over 60% in size
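AlphaScreen proximity signal between nickel-chelate acceptor and streptavidin donor beads (final 10 ug/mL) reports binding of 50 nM L3MBTL1 to 75 nM biotin-H3 K9me1 peptide; complex incubated with compounds 30 min at room temperature; cefsulodin titration as control.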
G9a inh – G9a (human) methyltransferase inhibition | AID 504332 | Q96KQ7 | 350,000 compounds, 8.8% hits | G9a H3K9 monomethylation, AlphaScreen, 2 h | Potency, µM (highest dose often 102 µM), for the others: at the highest dose activity, negative = inhibition, most hits filed as inhibitors; also: % is scaled to controls: 0 for no effect and ±100 for the full control effect; nearly all actives have a fitted effect of over 75% in size
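Quantitative HTS format: methyltransferase activity on a biotin-tagged H3K9 peptide is measured by AlphaScreen, using a rabbit anti-monomethyl-H3K9 antibody with streptavidin donor and anti-IgG acceptor beads. Final levels are 20 nM enzyme, 500 nM peptide, 20 uM SAM; 2 h RT.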
HP1b chromo inh – inhibitors of HP1-beta chromodomain binding to methylated histone tails. Potency, µM (series often up to 114 µM), for inactives: top-dose activity change, negative = inhibition, actives largely listed as inhibitors. AlphaScreen HP1-beta / biotin-H3K9me3 peptide binding. AID 540317. 390,000 compounds, 0.56% hits; also: nearly all actives have a fitted effect of over 70% in size
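Compound inhibition of the preformed complex between 50 nM HP1-beta and 50 nM biotinylated H3K9me3 peptide was read by AlphaScreen. Buffer was PBS pH 7.4 with 0.01% Tween-20. Incubations ran 30 min at room temperature, with 10 ug/mL donor/acceptor beads.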
BAZ2B inh – blocks human BAZ2B | Q9UIF8 | 360,000 compounds, 4.4% hits | Potency, µM (titrated, usually from 114 µM), for the others: top-dose activity change, negative = inhibition, usual class: inhibitors | AlphaScreen BAZ2B-H3K14Ac peptide displacement | AID 504333; also: % is scaled to controls: 0 for no effect and ±100 for the full control effect; nearly all actives have a fitted effect of over 60% in size
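AlphaScreen displacement of biotin-H3(5-23)K14Ac peptide (50 nM final) from BAZ2B (50 nM final) in PBS pH 7.4, 0.01% Tween-20; complex preformed 30 min RT, then compounds (top 110 uM) 30 min RT, beads 20 min dark.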
Sfp PPTase inh – blocks B. subtilis Sfp PPTase activity; Biochemical Sfp PPTase activity, qHTS; AID 1490; 310,000 compounds, 3.5% hits; Potency, µM, inactives show largest response in the series, negative = inhibition, actives largely listed as inhibitors;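 also: the enzyme is Sfp with the accession as filed and its product quenches rhodamine fluorescence; 0% = enzyme reaction without inhibitor and -100% = no enzyme wells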
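Sfp 15 nM + cpd, 15 min RT; start w/ rhodamine-CoA 5 uM, BHQ-2-YbbR 12.5 uM (final); 50 mM Hepes pH 7.6, 10 mM MgCl2, 0.01% NP-40, 0.01% BSA; read 525/598 nm at 0 and 30 min.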
* hit, by the source's call; ! = not active in a repeat; [ ] = another dose, or the depositor's remark. Calls follow the shape of the dose curve; as a rule, active = well fitted curve in the direction sought with a large enough effect; inconclusive = small, poorly fitted or top-dose-only effect, or another doubt; inactive = no such curve, though single readings can be large; an effect the other way counts as inactive or inconclusive. Potency is read from the fitted curve at half-maximal effect.

For O=C(C1CCCN(Cc2ccccc2C(F)(F)F)C1)N1CCCCC1 (stereo unspecified) the results were JMJD2A Tudor inh 3.5µM*, L3MBTL1 inh 0%, G9a inh 5µM*, HP1b chromo inh inconclusive, BAZ2B inh 50µM* and Sfp PPTase inh -10%.
COc1cccc(Nc2nc3ccc(OC)cc3s2)c1 was read as JMJD2A Tudor inh -18%, G9a inh inconclusive, HP1b chromo inh 3%, BAZ2B inh -18% and Sfp PPTase inh -7%.
For CCC(C)N(C(=O)CSc1nc(-c2cccs2)nc2ccccc12)C1CCS(=O)(=O)C1 (stereo unspecified) the results were JMJD2A Tudor inh -16% and HP1b chromo inh 11%.
Screening CCN(CC)CCNC(=O)c1ccc(NC(=O)Nc2cccc3ccccc23)cc1 returned JMJD2A Tudor inh -13%, G9a inh inconclusive, HP1b chromo inh 8%, BAZ2B inh -8% and Sfp PPTase inh -25%.
Screening CCOc1ccc(-c2nonc2NC(=O)c2oc3cc(Br)ccc3c2C)cc1 returned JMJD2A Tudor inh 40µM*, G9a inh 1%[59 µM], HP1b chromo inh 47% and BAZ2B inh -3%.
CC(C)(C)N1NC2(CCCCC2)NC1=S was read as JMJD2A Tudor inh 18µM*, L3MBTL1 inh 0%, G9a inh inconclusive, HP1b chromo inh 3%, BAZ2B inh inconclusive and Sfp PPTase inh 22µM*.
For CN(C)S(=O)(=O)c1cccc(N2C(=O)CC3(CCCCC3)CC2=O)c1 the results were JMJD2A Tudor inh 2%, G9a inh -7%, HP1b chromo inh 28%, BAZ2B inh 11% and Sfp PPTase inh 14%.
O=C(O)C1CCCCC1C(=O)Nc1nc(-c2ccc(Cl)s2)cs1 (stereo unspecified) was read as JMJD2A Tudor inh inconclusive, L3MBTL1 inh -2%, G9a inh 45µM*, HP1b chromo inh 23%, BAZ2B inh 56µM* and Sfp PPTase inh 22µM*.
Screening Cc1ccc2c(c1)c1c(n2C)-c2[nH]ncc2CC1 returned JMJD2A Tudor inh inconclusive, L3MBTL1 inh -7%, G9a inh inconclusive, HP1b chromo inh inconclusive, BAZ2B inh 45µM* and Sfp PPTase inh 12%.
Screening O=C(CCN1CCOCC1)c1ccc(Cl)cc1 returned JMJD2A Tudor inh inconclusive, L3MBTL1 inh -3%, G9a inh 11µM*, HP1b chromo inh 0%, BAZ2B inh -21% and Sfp PPTase inh -13%.
For CC(=O)N1N=C(c2ccccc2)CC1c1ccccc1[N+](=O)[O-] (stereo unspecified) the results were JMJD2A Tudor inh -23%, L3MBTL1 inh 3%, G9a inh 17%, HP1b chromo inh 5%, BAZ2B inh -2% and Sfp PPTase inh -10%.
O=C(NC(=S)Nn1cnnc1)c1cccc(Br)c1 was read as JMJD2A Tudor inh -16%, L3MBTL1 inh 5%, G9a inh 11µM*, HP1b chromo inh -24%, BAZ2B inh -25% and Sfp PPTase inh -68%.
Screening CCOC(=O)c1c(NC(=O)CSc2nnc(CNc3ccc(F)cc3)o2)sc(C(C)=O)c1C returned JMJD2A Tudor inh -35%, G9a inh 33%[2.33 µM], HP1b chromo inh 28%, BAZ2B inh 50µM* and Sfp PPTase inh 4%.
COc1ccc(/C=C/c2nc(C#N)c(NC3CCCCC3)o2)cc1OC was read as JMJD2A Tudor inh 11%, G9a inh 11%[59 µM], HP1b chromo inh 4% and BAZ2B inh -38%.
`COc1ccc(NS(=O)(=O)c2ccc(N3CCCC3)c(NC(=S)Nc3cccc(S(=O)(=O)N(C)C)c3)c2)cc1` gave L3MBTL1 inh -11%, G9a inh 1.6µM*, BAZ2B inh inconclusive and Sfp PPTase inh 4µM*.
O=C1CN(C(=O)COC(=O)c2cccc(S(=O)(=O)NCc3ccccc3)c2)c2ccccc2N1 was read as JMJD2A Tudor inh -11%, G9a inh -6%[12.7 µM], HP1b chromo inh 14%, BAZ2B inh -2% and Sfp PPTase inh 3%.

Compound activity as filed in PubChem.
